Screening data deposited in PubChem by National Center for Advancing Translational Sciences (NCATS).
Compounds with a hit are over-represented: about 18% of the library has one in this group of screens.
CtBP-E1A blk: qHTS Assay for Inhibitors of the CtBP/E1A Interaction; activity change, % (concentration not given with the values); CtBP / adenovirus E1A interaction (AlphaScreen); hit rate 0.49% among 340,000; AlphaScreen GST-E1A/His-CtBP binding, 1536-well; active compounds read low; AID 651724, 2012; in the data active = activity change below about -65%; inconclusive = mostly about -30% to -63%
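AlphaScreen with 125 nM GST-E1A and 125 nM His-CtBP (5X stocks) in Tris pH 8.0, 300 mM NaCl, BSA, Tween 20, TCEP. Compounds preincubated 2 h at 37 deg C, then glutathione donor/nickel acceptor beads added for 1 h at 37 deg C in dark.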
Six1-Eya2 inh: qHTS Assay for Inhibitors of the Six1/Eya2 Interaction. AlphaScreen GST-Six1/His-Eya2 binding, biochemical; active compounds read low. hit rate 0.56% among 360,000. activity change, % (no concentration beside the values). Homeobox protein SIX1 (Homo sapiens) + Protein phosphatase EYA2 (Homo sapiens), …; in the data active = activity change below about -65%; inconclusive = mostly about -30% to -63%
Target sequence (O00167 whole entry, looked up): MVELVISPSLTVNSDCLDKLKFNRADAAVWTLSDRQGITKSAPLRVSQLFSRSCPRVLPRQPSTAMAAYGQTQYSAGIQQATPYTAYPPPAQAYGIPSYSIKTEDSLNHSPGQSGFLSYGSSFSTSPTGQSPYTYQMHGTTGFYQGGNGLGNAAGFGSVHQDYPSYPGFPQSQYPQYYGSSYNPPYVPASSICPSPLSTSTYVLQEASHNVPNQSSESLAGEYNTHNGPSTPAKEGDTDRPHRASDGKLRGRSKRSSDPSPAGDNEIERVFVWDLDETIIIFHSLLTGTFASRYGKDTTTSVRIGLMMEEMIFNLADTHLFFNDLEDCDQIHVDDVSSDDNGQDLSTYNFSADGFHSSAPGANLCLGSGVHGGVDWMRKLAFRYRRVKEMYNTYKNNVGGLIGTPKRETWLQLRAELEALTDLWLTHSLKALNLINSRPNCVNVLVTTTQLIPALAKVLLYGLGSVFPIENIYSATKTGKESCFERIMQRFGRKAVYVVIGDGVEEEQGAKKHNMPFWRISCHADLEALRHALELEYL
Target sequence (Q15475 whole entry, looked up): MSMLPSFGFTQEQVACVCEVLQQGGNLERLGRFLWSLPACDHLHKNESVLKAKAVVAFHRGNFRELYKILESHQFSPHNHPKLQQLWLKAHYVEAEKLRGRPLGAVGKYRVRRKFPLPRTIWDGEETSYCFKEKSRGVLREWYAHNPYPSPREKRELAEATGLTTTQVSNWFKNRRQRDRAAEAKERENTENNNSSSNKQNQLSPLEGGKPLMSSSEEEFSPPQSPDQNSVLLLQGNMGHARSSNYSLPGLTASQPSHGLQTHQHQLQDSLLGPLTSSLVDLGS
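Homogeneous AlphaScreen proximity assay pairing GST-Six1 with His-tagged Eya2 (added as 5X mix: 250 nM and 500 nM) in 50 mM Tris pH 8.0, 300 mM NaCl, 1 mM TCEP. Glutathione donor and nickel acceptor beads; 1 h, 37 °C, dark.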
TDP1 cell CPT: qHTS for Inhibitors of human tyrosyl-DNA phosphodiesterase 1 (TDP1): qHTS in cells in presence of CPT | Potency, µM (titrated, usually from 46.2 µM), without a hit: at the top dose activity change, negative = growth inhibition, hits mostly inhibitors | hit rate 12% among 420,000 | chicken DT40 Tdp1-/-;hTDP1 cells + 20 nM CPT, ATP luminescence, 48 h; also: potency is read from the fitted curve at half-maximal effect; nearly all actives have a fitted effect of over 55% in size
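Chicken DT40 Tdp1-/- cells complemented with human TDP1, 400 cells/well, exposed to compounds plus 20 nM camptothecin for at least 48 h at 37 C; viability read as ATP content by CellTiter-Glo luminescence.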
TDP1 block: qHTS Assay for Inhibitors of Tyrosyl-DNA Phosphodiesterase (TDP1). recombinant TDP1, AlphaScreen DNA substrate cleavage. Potency, µM (titrated, usually from 130 µM), inactives show top-dose activity change, negative = inhibition, actives largely listed as inhibitors. hit rate 0.28% among 350,000; also: potency is read from the fitted curve at half-maximal effect; nearly all actives have a fitted effect of over 40% in size
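Tdp1 1 nM final; 15 min RT w/ cpd; substrate 15 nM, 5 min; beads 10 ug/ml, 10 min; AlphaScreen read. Neg ctrl: no enzyme.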
DT40 TDP1 no CPT: qHTS for Inhibitors of human tyrosyl-DNA phosphodiesterase 1 (TDP1): qHTS in cells in absence of CPT | AID 686978, 2013 | DT40 Tdp1-/- hTDP1 cells, no CPT, ATP luminescence, 48 h | Potency, µM (titrated, usually from 46.2 µM), inactives show at the highest dose activity change, negative = growth inhibition, usual class: inhibitors | hit rate 15% among 420,000; also: potency is read from the fitted curve at half-maximal effect; nearly all actives have a fitted effect of over 55% in size
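Seeded 400 DT40-hTDP1 cells/well (vehicle DMSO, no 20 nM CPT); pinned compounds; ≥48 hr at 37 °C; CellTiter-Glo luminescence as viability measure.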
IL1B secr inh: qHTS for Inhibitors of Inflammasome Signaling: IL-1-beta AlphaLISA Primary Screen | THP-1 LPS/ATP IL-1B secretion, AlphaLISA, 16 h; active compounds read low | activity change, % at 57.5 µM | hit rate 4.7% among 360,000 | AID 743279, 2014; in the data active = activity change below about -50%; inconclusive = mostly about -30% to -49%
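Secreted IL-1B measured by AlphaLISA bead assay after 16 h compound exposure of THP-1 cells; compounds (final up to 57.5 uM) added 1 h before LPS (250 ng/mL) and ATP (1.25 mM) stimulation; lower signal means less secretion.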
Active calls of the source: *; ? = inconclusive; · = not tested or not shown; ! = not active in a repeat; [ ] = remark or other dose. Unless noted, calls follow the shape of the dose curve; as a rule, active = well fitted curve in the direction sought with a large enough effect; inconclusive = small, poorly fitted or top-dose-only effect, or another doubt; inactive = no such curve, though single readings can be large; an effect the other way counts as inactive or inconclusive. % is scaled to controls: 0 for no effect and ±100 for the full control effect.

SMILES	CtBP-E1A blk	Six1-Eya2 inh	TDP1 cell CPT	TDP1 block	DT40 TDP1 no CPT	IL1B secr inh
CC(C)(CCc1ccccn1)C(=O)C(CCc1ccccn1)CCc1ccccn1	5	2	?	·	?	-55*
O=C(N[C@@H](Cc1c[nH]c2ccccc12)C(=O)O)C1CCN(S(=O)(=O)c2cccs2)CC1	-7	0	-4%	·	18%	7
Cc1ccc(NC(=O)c2cc(-c3ccco3)nc3ccccc23)cc1S(=O)(=O)N1CCOCC1	-1	-20	?	-3%	29µM*	5
O=C(NCc1ccccc1CN1CCCCC1)c1ccccc1N1CCCC1=O	3	7	5%	-3%[56.1 µM]	19%	6
COc1ccccc1C1=NN(C2=NN=C(N)Cc3ncnn32)C(O)(C(F)(F)F)C1 (stereo not given)	-65*	?	-3%	8%	-1%	?
CN1/C(=C/C(=O)CSc2ccccc2C(=O)O)C(C)(C)c2ccccc21	-1	1	?	4%	9.2µM*	8
Cc1ccc(S(=O)(=O)N2CCC(=O)N(CCOCc3ccc(C(F)(F)F)cc3)CC2)cc1	-3	-2	4.6µM*	4%	8.2µM*	?
O=C(Nc1ccc(S(=O)(=O)N2CCOCC2)cc1)c1ccc(CN2CCc3ccccc3C2)cc1	-6	-25	1.2µM*	0%	0.92µM*	?
Cc1ccc(S(=O)(=O)NCc2ccccc2)cc1C(=O)N1CCN(S(=O)(=O)c2ccccc2F)CC1	-2	-4	12µM*	·	?	4
COc1ccc(-c2cc(C(=O)Nc3ccc(C(N)=O)cc3)c3ccccc3n2)cc1	5	-14	8.2µM*	7%	6.5µM*	·
CC(C)(C)c1ccc(C(=O)N2CCOC23CCCCC3)cc1	0	17	15µM*	·	13µM*	32
CCCCn1c(=O)n(CC(=O)Nc2c(CC)cccc2CC)c(=O)c2c1nc(CO)n2CCC	2	-1	-20%	5%	-26%	4
Cc1ccc(-c2csc3nc[nH]c(=O)c23)cc1	-2	-3	30%	-2%	?	-18
COC(=O)[C@]12CCCCC=C1N(CCC1=CCCCC1)C(=O)[C@H](CC(=O)N1CCC(c3ccccc3)CC1)C2	-11	-16	?	·	16µM*	7
COc1cc(C=NNc2nc3c([nH]2)c(=O)n(C)c(=O)n3C)ccc1O	-1	4	2%	·	-12%	4
O=S1(=O)N[C@@H](Cc2ccccc2)COc2cc(N3CCN(Cc4ccccc4F)CC3)ccc21	-23	11	-30%	·	21µM*	-13
Cc1ccc(C2=NC(C(F)(F)F)(C(F)(F)F)c3c(n(-c4ccc(F)cc4)c(=O)[nH]c3=O)N2)cc1	3	0	23µM*	6%	23µM*	36
O=C(CSc1nc(C(F)(F)F)cc(=O)[nH]1)NCc1ccc2c(c1)OCO2	2	12	22%	1%	5%	7
COc1ccccc1CNC(=O)c1cnn(-c2nccc(-c3cccs3)n2)c1C	·	·	18µM*	·	?	·
CCOc1cc(Br)ccc1S(=O)(=O)N1CC(C)OC(C)C1 (stereo not given)	-8	-12	26µM*	2%	?	9
NS(=O)(=O)c1ccc(-n2cccc2C=O)cc1	1	2	0%	-3%	7%	19
Cc1ncc(CSCC(=O)Nc2cc(C(F)(F)F)ccc2Cl)c(CO)c1O	0	1	9%	·	?	20
COc1ccc(N(CC(=O)NCCC2=CCCCC2)S(=O)(=O)c2ccc(C)cc2)cc1OC	-6	4	-27%	5%	?	14
Cc1cc(C)n(-c2nc3sc4c(c3c3nnc(SCC(N)=O)n23)CC(C)(C)OC4)n1	-1	10	5%	2%	-24%	-21
Nc1cccc(-n2cccc2)c1	·	-8	7%	7%	6%	-19
SMILES	CtBP-E1A blk	Six1-Eya2 inh	TDP1 cell CPT	TDP1 block	DT40 TDP1 no CPT	IL1B secr inh
COc1ccccc1CN1CCCC(n2cc(C(=O)N3CCCC3)nn2)C1 (stereo not given)	·	·	42%[9.04 µM]	·	?	·
Cc1ccc(C(=O)Nc2cccc(Oc3ccccc3)c2)o1	0	9	18µM*	0%	?	-26
CC1=CC=CN2CC(O)CN=C12 (stereo not given)	-5	4	10%	0%	-18%	18
CCN(CC)C(=O)[C@H]1C[C@H](CC(=O)NC/C=C(\C)CCC=C(C)C)C(=O)N2CCc3c([nH]c4ccc(Cl)cc34)[C@]12C	2	-1	?	2%[56.1 µM]	?	-4
CCn1cc(C(=O)NCCc2ccc(Cl)cc2)c(=O)c2ccc(C)nc21	·	11	-23%	·	?	-4
O=C(/C=C/c1cccc([N+](=O)[O-])c1)N1CCOCC1	11	5	-4%	3%	-11%	-12
Cc1cc(C(=O)NCCN2CCN(c3cccc(Cl)c3)CC2)n(-c2ccccc2)n1	-1	-17	5.8µM*	3%	4.1µM*	15
COC(=O)CCCC1=CC2=C(c3ccccc3)C(=O)C(C)(OC(=O)C3CCCC3)C(=O)C2=CN1C1CCCC1 (stereo not given)	-18	-11	?	6%[21 µM]	16µM*	25
COc1cc(C2NC(=O)NC(c3ccccc3)=C2C(C)=O)cc(Cl)c1OCC(=O)O (stereo not given)	-2	-1	3%	11%	-6%	9
CCC(=O)N1c2ccc(S(=O)(=O)N3CCN(c4ccccc4)CC3)cc2CC1C (stereo not given)	·	·	?	2%	?	·
CNC(=O)C1CN(C(=O)c2nn(Cc3ccccc3)c(=O)c3ccccc23)c2ccccc2O1 (stereo not given)	4	1	?	·	?	?
Cn1c(SCC(=O)NCCc2ccccc2)ncc(C(=O)Nc2ccccc2)c1=O	7	0	?	-6%	13µM*	-4
CCCC(=O)Nc1ccc(Sc2ccc([N+](=O)[O-])cc2)cc1	-2	-2	2.3µM*	3%	2.3µM*	?
CC1(C)Cc2c(sc(NC(=O)c3ccc(C(=O)c4ccccc4)cc3)c2C(N)=O)C(C)(C)N1	-11	-9	?	3%	?	-102*
COc1ccccc1C1CC(=O)NC(C)=C1C(=O)OC1CCCCCC1 (stereo not given)	·	·	21µM*	-5%	13µM*	·
